Experimental findings from PubChem BioAssay (NCATS) are described below.

The structures appear in SMILES notation. Where “and” joins values, the source holds several entries; their conditions need not be identical. Equal entries are not always repeated. Values without a mark were called inactive. Results filed as inconclusive are left out. Calls of active or inactive are those of the source. Unless noted, calls follow the shape of the dose curve; as a rule, active = well fitted curve in the direction sought with a large enough effect; inconclusive = small, poorly fitted or top-dose-only effect, or another doubt; inactive = no such curve, though single readings can be large; an effect the other way counts as inactive or inconclusive. Residues, ends and D or L forms follow the SMILES beside them. *: point of attachment. Cbz = O=C(OCc1ccccc1)*

The target of experiment [1] is 3',5'-cyclic-AMP phosphodiesterase 4B (Homo sapiens) (UniProt Q07343). Nature of the experiment: qHTS Assay for Inhibitors of PDE-IV (AID 607; active = well fitted activation curve with a large enough effect in the main read-out, with a control signal flat, not every such curve was filed as active; also: % of control where 0% means no effect). The settings on record: HEK293 ACTOne CNG channel cells, membrane potential fluorescence; series mostly up to 22.9 µM. A digest of the protocol:
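ACTOne HEK293 cells carry a modified cAMP-gated CNG channel and express endogenous PDE4; plated 1000 cells/well, compounds up to 22.9 uM final. Membrane-potential dye fluorescence (ex 535/em 590) was read; parental cells received 10 uM forskolin + 100 uM RO 20-1724.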

In experiment [2] the target is Cytochrome P450 3A4 (Homo sapiens) (UniProt P08684). Nature of the experiment: qHTS Assay for Inhibitors and Substrates of Cytochrome P450 3A4 (AID 884). Also: nearly all actives have a fitted effect of over 50% in size. Also: potency is read from the fitted curve at half-maximal effect. The settings on record: recombinant CYP3A4, Luciferin-PPXE luminescence; series mostly up to 57.1 µM. A digest of the protocol: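 20 nM human CYP3A4 with 25 uM Luciferin-PPXE (at KM) in 200 mM KPO4, preincubated 10 min with compound; NADPH regeneration started a 60 min RT reaction. Luciferin detected by luminescence, normalized to 57 uM ketoconazole as full inhibition.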
Cytochrome P450 3A4 (Homo sapiens), sequence (P08684 whole entry, looked up): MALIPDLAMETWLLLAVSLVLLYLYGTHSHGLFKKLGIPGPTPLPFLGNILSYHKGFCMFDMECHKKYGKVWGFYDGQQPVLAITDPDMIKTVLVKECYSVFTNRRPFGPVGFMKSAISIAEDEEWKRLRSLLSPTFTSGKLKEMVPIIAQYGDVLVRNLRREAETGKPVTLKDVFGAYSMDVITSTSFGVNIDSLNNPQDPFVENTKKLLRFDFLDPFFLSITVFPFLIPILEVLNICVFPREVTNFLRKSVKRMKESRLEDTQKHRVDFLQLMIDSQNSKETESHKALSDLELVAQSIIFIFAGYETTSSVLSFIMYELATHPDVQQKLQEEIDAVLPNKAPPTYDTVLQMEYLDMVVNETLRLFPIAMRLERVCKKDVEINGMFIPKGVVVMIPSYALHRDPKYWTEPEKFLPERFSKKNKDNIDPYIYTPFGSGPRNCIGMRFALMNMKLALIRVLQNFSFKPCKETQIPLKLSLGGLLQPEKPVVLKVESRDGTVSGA
On the technique in general: qHTS replaces the single test concentration by a dilution series.

Experiment [3] has the same target. Put plainly: qHTS Assay for Activators of Cytochrome P450 3A4 (AID 885). Also: nearly all actives have a fitted effect of over 65% in size. The note with it: recombinant CYP3A4, Luciferin-PPXE luminescence, 60 min; series mostly up to 57.1 µM. A digest of the protocol:
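20nM CYP3A4 + 25uM Luciferin-PPXE (=KM), 200mM KPO4; cpd 10 min RT; NADPH regen, 60 min RT; stop w/ detection buffer, 20 min; luminescence. Normalized to 57 uM ketoconazole.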

For experiment [4], the target named is Cytochrome P450 2D6 (Homo sapiens) (UniProt P10635). Nature of the experiment: qHTS Assay for Inhibitors and Substrates of Cytochrome P450 2D6 (AID 891). Also: nearly all actives have a fitted effect of over 60% in size. Also: potency is read from the fitted curve at half-maximal effect. The note with it: recombinant CYP2D6, luciferin-ME EGE luminescence; series mostly up to 57.1 µM. A digest of the protocol: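 Human CYP2D6 (5 nM) with 30 uM Luciferin-ME EGE (at Km) in 100 mM KPO4, compound preincubated 10 min, then NADPH regeneration system for 60 min at room temperature. Luciferin read by luminescence; normalized to 1.43 uM quinidine.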
Cytochrome P450 2D6 (Homo sapiens), sequence (P10635 whole entry, looked up): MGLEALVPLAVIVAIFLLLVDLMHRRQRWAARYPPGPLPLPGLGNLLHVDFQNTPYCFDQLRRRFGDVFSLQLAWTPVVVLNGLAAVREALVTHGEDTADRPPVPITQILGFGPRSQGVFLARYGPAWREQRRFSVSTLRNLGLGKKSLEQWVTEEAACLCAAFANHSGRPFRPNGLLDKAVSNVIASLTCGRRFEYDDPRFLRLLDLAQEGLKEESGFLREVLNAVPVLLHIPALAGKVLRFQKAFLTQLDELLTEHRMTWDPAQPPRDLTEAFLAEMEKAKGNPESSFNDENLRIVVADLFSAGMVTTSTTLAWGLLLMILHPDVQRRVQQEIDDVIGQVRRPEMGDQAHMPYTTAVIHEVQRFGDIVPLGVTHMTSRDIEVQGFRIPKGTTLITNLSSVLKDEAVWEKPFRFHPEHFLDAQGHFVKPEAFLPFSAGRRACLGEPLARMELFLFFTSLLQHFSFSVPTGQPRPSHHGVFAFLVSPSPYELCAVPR

The target of experiment [5] is Guanine nucleotide-binding protein G(i) subunit alpha-1 (Homo sapiens) (UniProt P63096). Put plainly: qHTS Assay for Inhibitors of RGS12 GoLoco Motif Activity (Green Fluorophore) (AID 879).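 Also: 0% = labeled peptide with Gαi1 and full inhibition = labeled peptide alone without protein; negative values mean loss of peptide binding seen as reduced polarization.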 The note with it: Galphai1/FITC-RGS12 GoLoco peptide, fluorescence polarization; series mostly up to 57.1 µM. A digest of the protocol:
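Fluorescence polarization assay: 50 nM Gαi1 with 10 nM FITC-labeled RGS12 GoLoco peptide in 10 mM Tris pH 7.5, 150 mM NaCl, 0.1 mM GDP, 0.05% NP40, 10 min at room temperature with compound.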

The target of experiment [6] is Cytochrome P450 2C9 (Homo sapiens) (UniProt P11712). Put plainly: qHTS Assay for Inhibitors and Substrates of Cytochrome P450 2C9 (AID 883). Also: nearly all actives have a fitted effect of over 60% in size. Also: potency is read from the fitted curve at half-maximal effect. The settings on record: recombinant CYP2C9, luciferin-H luminescence, 60 min; series mostly up to 57.1 µM. A digest of the protocol:
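Inhibition of CYP2C9 is scored as loss of luminescence, with 57uM sulphaphenazole defining 100% inhibition. Substrate Luciferin-H is used at 100uM, equal to its KM; enzyme at 10nM in 25mM KPO4, 60 min at 37C with NADPH regeneration.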

Guanine nucleotide-binding protein G(i) subunit alpha-1 (Homo sapiens), sequence (P63096 whole entry, looked up): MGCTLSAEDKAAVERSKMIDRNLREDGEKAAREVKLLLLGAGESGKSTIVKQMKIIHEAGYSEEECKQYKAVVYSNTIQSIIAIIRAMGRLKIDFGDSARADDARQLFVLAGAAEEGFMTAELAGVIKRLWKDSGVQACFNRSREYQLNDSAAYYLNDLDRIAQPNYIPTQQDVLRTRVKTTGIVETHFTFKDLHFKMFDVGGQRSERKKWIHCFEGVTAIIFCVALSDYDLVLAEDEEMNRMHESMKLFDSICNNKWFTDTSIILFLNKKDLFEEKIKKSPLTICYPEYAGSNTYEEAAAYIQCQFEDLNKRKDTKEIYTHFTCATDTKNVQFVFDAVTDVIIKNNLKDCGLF
Cytochrome P450 2C9 (Homo sapiens), sequence (P11712 whole entry, looked up): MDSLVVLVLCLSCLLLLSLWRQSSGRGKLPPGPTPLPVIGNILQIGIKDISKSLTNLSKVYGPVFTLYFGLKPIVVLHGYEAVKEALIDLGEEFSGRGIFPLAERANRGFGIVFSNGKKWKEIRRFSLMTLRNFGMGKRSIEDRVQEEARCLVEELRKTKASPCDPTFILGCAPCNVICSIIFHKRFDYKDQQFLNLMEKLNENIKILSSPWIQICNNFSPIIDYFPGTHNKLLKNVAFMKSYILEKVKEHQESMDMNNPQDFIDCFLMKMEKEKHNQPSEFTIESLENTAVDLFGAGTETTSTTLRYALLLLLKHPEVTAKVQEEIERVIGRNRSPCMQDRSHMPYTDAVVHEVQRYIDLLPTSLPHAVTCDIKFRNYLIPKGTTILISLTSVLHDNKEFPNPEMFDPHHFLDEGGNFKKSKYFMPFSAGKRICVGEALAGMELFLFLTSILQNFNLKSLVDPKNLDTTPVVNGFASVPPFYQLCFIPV
3',5'-cyclic-AMP phosphodiesterase 4B (Homo sapiens), sequence (Q07343 whole entry, looked up): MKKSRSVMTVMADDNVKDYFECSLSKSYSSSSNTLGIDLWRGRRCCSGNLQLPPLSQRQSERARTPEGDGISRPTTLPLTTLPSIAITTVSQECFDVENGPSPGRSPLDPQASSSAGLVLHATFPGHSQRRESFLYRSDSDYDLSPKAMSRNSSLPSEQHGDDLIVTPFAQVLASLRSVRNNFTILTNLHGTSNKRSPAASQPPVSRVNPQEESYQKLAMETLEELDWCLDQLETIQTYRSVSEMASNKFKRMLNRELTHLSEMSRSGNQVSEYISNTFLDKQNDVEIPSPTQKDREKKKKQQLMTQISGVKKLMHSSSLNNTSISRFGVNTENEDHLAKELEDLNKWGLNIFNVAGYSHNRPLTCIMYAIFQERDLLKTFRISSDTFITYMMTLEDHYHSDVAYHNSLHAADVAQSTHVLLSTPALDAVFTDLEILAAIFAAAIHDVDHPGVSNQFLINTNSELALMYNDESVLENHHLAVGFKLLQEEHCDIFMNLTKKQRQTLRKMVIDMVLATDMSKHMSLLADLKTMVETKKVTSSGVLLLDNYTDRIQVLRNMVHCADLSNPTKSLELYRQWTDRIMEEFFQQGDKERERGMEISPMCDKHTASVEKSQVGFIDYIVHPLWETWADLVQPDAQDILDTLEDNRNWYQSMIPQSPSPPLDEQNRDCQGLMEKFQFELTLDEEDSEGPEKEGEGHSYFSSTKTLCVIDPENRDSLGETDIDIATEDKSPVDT

For `O=C(O)C1=CCNCC1`, the Potency result in experiment [1] and in experiment [2] was “inactive” in each case.
Turning to `CCSC(=N)N`, the Potency entry in experiment [1] and in experiment [3] was “inactive” in each case. Also, in experiment [4], the Potency is 3.98 µM (active).
For `Cc1nc2c(OCc3ccccc3)cccn2c1CC#N`, the Potency entry in experiment [1], in experiment [5] and in experiment [3] was “inactive” throughout.
As to `CC(=O)NNC(=O)N1Cc2ccccc2Oc2ccc(Cl)cc21`, the Potency entry in experiment [1], in experiment [6] and in experiment [3] was “inactive” each time. For the same compound, the Potency in experiment [4] was 6.31 µM (active).
As for `CC(=O)NCCc1c[nH]c2ccc(O)cc12`, the Potency entry in experiment [1], in experiment [5] and in experiment [3] was “inactive” each time.
As for `CC(C)[C@H](NC(=O)OCc1ccccc1)C(=O)N[C@H](C=O)Cc1ccccc1` (Cbz-Val-Phe-aldehyde), the Potency entry in experiment [1] and in experiment [3] was “inactive” in each case. Also, the Potency in experiment [2] was 6.31 µM (active).
For the compound `O=c1[nH]c(=S)[nH]c(-c2ccccc2)c1Cc1c(O)ccc2ccccc12`, the Potency entry in experiment [1] is “inactive”. Further, in experiment [3], the activity change, positive = activation was -42.7% [at 11.4 µM].
For `NC(=Nc1ccccc1)NC(=O)c1nc(Cl)c(N)nc1N`, the Potency entry in experiment [1], in experiment [5] and in experiment [3] was “inactive” throughout.
With `C[C@H](NC(=O)/C(C#N)=C/c1ccc(O)c(O)c1)c1ccccc1`, the Potency result in experiment [1], in experiment [6], in experiment [3] and in experiment [4] was “inactive” throughout. Moreover, the Potency in experiment [2] was 3.16 µM (active).
Consider `CCN(CC)CCCCCCCCOC(=O)c1cc(OC)c(OC)c(OC)c1`, for which the Potency result in experiment [1], in experiment [5] and in experiment [3] was “inactive” in each case.
`c1ccc2nc(C3=NCCN3)ccc2c1`: the Potency result in experiment [1], in experiment [5] and in experiment [3] was “inactive” each time.
Consider `N=C(N)SCCN`, for which the Potency entry in experiment [1], in experiment [5] and in experiment [3] was “inactive” in each case. Also, the Potency in experiment [2] is 3.16 µM (active).
With `Cc1cccc(C(=O)NCN2CCN(c3ccccc3C#N)CC2)c1`, the Potency entry in experiment [1], in experiment [5] and in experiment [3] was “inactive” throughout.
Consider `O=S(=O)(c1cccc2c(Cl)cccc12)N1CCCNCC1`, for which the Potency entry in experiment [1], in experiment [6] and in experiment [3] was “inactive” in each case. The Potency in experiment [2] is 5.01 µM (active) and 3.98 µM (active).
`O=C(OCCN1CCOCC1)C1(c2ccccc2)CCCCC1`: the Potency result in experiment [1], in experiment [5] and in experiment [3] was “inactive” throughout. In addition, in experiment [2], the Potency was 3.16 µM (active) and 1.58 µM (active).
Take `NC(=O)CNCCC(c1ccccc1)c1ccccc1`: the Potency entry in experiment [1] and in experiment [3] was “inactive” each time.
With `C=C1C(=O)O[C@@H]2[C@H]3O[C@]3(C)CCC=C(C)CC[C@@H]12`, the Potency result in experiment [1], in experiment [6], in experiment [3] and in experiment [4] was “inactive” in each case.
Take `C/C(=C\c1ccc(C(=O)O)cc1)c1ccc2c(c1)C(C)(C)CCC2(C)C`: the Potency result in experiment [5] was “inactive”.
For `CCCn1c(=O)c2c(ncn2C)n(CCC)c1=O`, the Potency result in experiment [5] and in experiment [3] was “inactive” throughout.
Take `N=C(N)c1ccccc1`: the Potency entry in experiment [5] is “inactive”.
As for `CC[C@H](NC(=O)c1c(C)c(-c2ccccc2)nc2ccccc12)c1ccccc1`, the Potency entry in experiment [5] and in experiment [4] was “inactive” in each case. The Potency in experiment [6] was 12.6 µM (active).
Consider `O=C1NC(=O)c2cc(Nc3ccccc3)c(Nc3ccccc3)cc21`, for which the Potency result in experiment [5] and in experiment [3] was “inactive” throughout. Moreover, the Potency in experiment [2] was 1.58 µM (active).
Take `CC(C)Cn1c(=O)n(C)c(=O)c2[nH]cnc21`: the Potency entry in experiment [5] and in experiment [3] was “inactive” in each case. The Potency in experiment [2] was 3.98 µM (active) and 15.8 µM (active) and 12.6 µM (active).
With `CN1CCN(c2nc3cc(C(F)(F)F)ccc3n3cccc23)CC1`, the Potency entry in experiment [5] and in experiment [3] was “inactive” each time.
Regarding `O=C(O)c1cccnc1C(=O)O`, the Potency result in experiment [5], in experiment [6], in experiment [2] and in experiment [4] was “inactive” each time.
As to `O=[N+]([O-])c1cccc2cn[nH]c12`, the Potency result in experiment [5], in experiment [6] and in experiment [4] was “inactive” each time.
As for `Cc1ccc([N+](=O)[O-])cc1S(=O)(=O)N(C)C`, the Potency entry in experiment [5], in experiment [2] and in experiment [3] was “inactive” in each case.
For the compound `COC(=O)[C@H](NC(=O)c1cc(-c2ccccc2)nc2ccccc12)c1ccccc1`, the Potency entry in experiment [5] is “inactive”.
Take `CC[C@@H]1Cc2cc(O)ccc2C2=C1c1ccc(O)cc1C[C@H]2CC`: the Potency result in experiment [5] is “inactive”.
On to `CSC(=N)N`, for which the Potency entry in experiment [1] was “inactive”. Also, the Potency in experiment [4] is 0.0501 µM (active).
In the case of `N#C/C(=C\c1ccc(O)c(O)c1)C(=O)NCCc1ccccc1`, the Potency entry in experiment [5] and in experiment [3] was “inactive” throughout. Also, in experiment [2], the Potency is 3.98 µM (active).
